Results taken from PubChem BioAssay AID624297 (National Center for Advancing Translational Sciences (NCATS), 2012).
Out of some 340,000 compounds screened, about 6,200 (1.8%) were called active. Roughly 10% stayed inconclusive and do not appear here. What follows is part of a selection rich in actives, with near analogues and random picks from the rest. Values without a mark were called inactive. The call rests on the fitted dose curve; in most records, active means well fitted activation curve with a large enough effect; inconclusive means small, poorly fitted or top-dose-only effect; inactive means no such curve, though single readings can be large or run the other way.

Assay: A quantitative high throughput screen for small molecules that induce DNA re-replication in SW480 colon adenocarcinoma cells. Further: nearly all actives have a fitted effect of over 55% in size. On re-replication activation: % of control where 0% means no effect.
Details: Hoechst DNA content imaging, 48 h; series mostly up to 46.1 µM; re-replication activation: at the top concentration
In short: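 Hoechst fluorescence of nuclei (405 nm excitation, 500-530 nm emission) measured by plate-scanning imager after 48 hr compound exposure at 37 C; re-replication scored as increased number of nuclei with elevated intensity.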
Potency means the concentration at half of the fitted maximal effect.

Structure (SMILES) | re-replication activation | Potency
CCOC(=O)c1ccc(N/C(=N/S(=O)(=O)c2ccccc2)c2ccccc2)cc1 | – | 20.6 µM (active)
Cc1ccc(C2CC(=O)NC(SCC(=O)OCc3ccccc3)=C2C#N)o1 (stereo not given) | 3.01% | –
CCCCOc1ccc(C(=O)NCC(=O)OCC(=O)c2c(N)n(C)c(=O)n(C)c2=O)cc1 | -0.586% | –
O=C(CN1C(=O)NC2(CCCC2)C1=O)OCCOc1ccc(F)cc1 | -58.9% | –
CN1CCN(S(=O)(=O)c2ccc(NC(=S)NC(=O)C3CC3)cc2)CC1 | -9.04% | –
CCOC(=O)c1c(C)[nH]c2c1-c1ccccc1C(=O)C2=O | – | 5.17 µM (active)
N#CCc1c(C#N)c(N)nc(N2CCCC2)c1C#N | – | 14.6 µM (active)
Cc1ccc2nc3c(cc(C(=O)NCCc4ccccc4)c(=N)n3CC3CCCO3)c(=O)n2c1 (stereo not given) | – | 11.6 µM (active)
CC(=O)Nc1ccc(NC(=O)COC(=O)C2CCC(C(C)(C)C)CC2)cc1 (stereo not given) | -11.3% | –
Oc1ccccc1C=NC1CCCCC1N=Cc1ccccc1O (stereo not given) | 0.236% | –
COC(=O)CC(CC(=O)OC)n1cccc1 | 0.407% | –
O=C(CSc1ncnc2sccc12)NC1CCS(=O)(=O)C1 (stereo not given) | 0.0411% | –
CCOC(=O)C1=C(C)Nc2nc3ccccc3n2C1c1cccs1 (stereo not given) | -4.46% | –
CCOC(=O)C1CCCN(C(=O)c2ccc(C)c(S(=O)(=O)N3CCCCC3)c2)C1 (stereo not given) | 6.08% | –
COc1ccc(COC(=O)NC(C(=O)O)c2ccccc2)cc1 (stereo not given) | 2.12% | –
COc1ccc(-c2nc3cnccn3c2NC(C)(C)CC(C)(C)C)cc1O | 4.42% | –
COc1ccc(CCNC(=O)C(Sc2ccccn2)c2ccccc2)cc1OC (stereo not given) | -1.45% | –
O=C1c2ccccc2C(=O)C1C(=O)C1CC1 | 19.8% | –
Cn1nnnc1SCC(=O)Nc1cccc(S(=O)(=O)N2CCCCC2)c1 | -3.5% | –
Cc1cccc(C(=O)NCC(=O)OCC(=O)N2CC3(C)CC2CC(C)(C)C3)c1 (stereo not given) | 6.03% | –
COc1cc(/C=N/NC(=O)CNC(=O)c2ccncc2)ccc1OC(C)=O | 3.75% | –
COc1ccc(/C=C/C(=O)OCC(=O)N2CCN(S(=O)(=O)c3ccc(C)cc3C)CC2)cc1OC | -1.7% | –
COc1ccc(C(C[N+](=O)[O-])n2nc(C)cc2C)cc1 (stereo not given) | – | 5.8 µM (active)
Cc1cn(COC/C=C/c2ccccc2)c(=O)[nH]c1=O | -0.895% | –
O=C1OCCN1C(=O)[C@H]1[C@H](c2ccc(F)cc2)C(c2ccccc2)=NN1c1ccc(Br)cc1 | – | 9.2 µM (active)

Structure (SMILES) | re-replication activation | Potency
CCC(=O)NC(Nc1nc2ccc(C)cc2s1)(C(=O)OC)C(F)(F)F (stereo not given) | 2.72% | –
O=C(N/N=C/c1cc2c(cc1Br)OCO2)C1COc2ccccc2O1 (stereo not given) | -2.55% | –
CN(C)c1nc(Nc2ccc(Cl)c(Cl)c2)nc(N(C)C)n1 | – | 23.1 µM (active)
C=CCn1c(=O)n(C)c2c(=O)n(C)c(=O)n(C)c21 | -9.28% | –
CC(OC(=O)CNC(=O)c1ccc(Cl)c([N+](=O)[O-])c1)C(=O)NCc1ccco1 (stereo not given) | -91% | –
CCOC(=O)c1c(C)[nH]c(C)c1S(=O)(=O)N(C)CC(=O)Nc1ccccc1C | -3.39% | –
CS(=O)(=O)Nc1ccccc1C(=O)OCC(=O)NC1CC1 | -13.3% | –
FC(F)(F)c1nnc2ccc(N3CCN(c4ccccc4)CC3)nn12 | 0.3% | –
CC(C)(C)OC(=O)CNC(=O)c1[nH]cnc1C(=O)N[C@@H](CCCCN)C(=O)OC(C)(C)C | -0.556% | –
C=C1c2cccc(OC)c2O[C@H](C(=O)OCC)[C@@H]1CCCCCC | – | 20.6 µM (active)
COc1cccc(/C=N/Nc2ncc(C(F)(F)F)cc2Cl)c1O | – | 0.92 µM (active)
Nc1ccc2nc3c(=O)[nH]c(=S)[nH]c3nc2c1 | – | 4.61 µM (active)
CC[C@]1(C(=O)OC)[C@H]2C(=O)N(Cc3ccccc3)C(=O)[C@H]2[C@H]2CN=C(SCc3ccc(Cl)cc3)N21 | -1.04% | –
Cc1nnc(Sc2nc3c(c(=O)[nH]c(=O)n3C)n2Cc2ccccc2)s1 | -6.16% | –
Cc1ccc(C(=O)CSc2ccccc2C(=O)O)cc1 | 1.14% | –
CC(=O)N1CCc2ccc(N)cc21 | 0.538% | –
O=C(NCc1ccccc1)c1cccc(NC(=O)C2CCCCC2)c1 | -9.55% [at 9.22 µM] | –
CCN(C(=O)CSc1cccc[n+]1[O-])c1ccccc1 | -4.57% | –
CCOc1cccc(/C=N/N2C(=O)CSC2=S)c1O | -0.569% | –
CCOc1ccccc1NC(=O)Cn1nnc(C(=O)NCc2cccs2)c1N | – | 0.146 µM (active)
Cc1ccc(CNC(=O)CCNC(=O)Cn2ccc3ccccc3c2=O)cc1 | 9.14% | –
Cc1ccc(/C=N/NC(=S)NC2CCCCC2)o1 | 24.3% | –
COc1ccc(/C=C/C(=O)Nc2cccnc2)cc1OC | -1.89% | –
O=C(Cc1ccc(Cl)cc1)c1ccccc1 | -2.09% | –
CN1OC(COC(=O)c2ccc(Cl)cc2)CC1c1ccccc1 (stereo not given) | -2.4% | –

Structure (SMILES) | re-replication activation | Potency
CCn1nc(C(=O)NNS(=O)(=O)c2cc(/C=C/C(=O)O)cc(OC)c2OC)c2ccccc2c1=O | -4.81% | –
Cc1cccc(N(C)C(=O)c2cc3c(=O)[nH]c4ccc(C)cc4c3s2)c1 | – | 9.2 µM (active)
COc1cc2c(cc1OC)CN(C(=O)c1cc(=O)c3ccccc3o1)CC2 | – | 13 µM (active)
CNc1nc(-c2ccccc2)cc(-c2ccccc2)n1 | -0.44% | –
O=C(CC1Sc2ccccc2NC1=O)NNc1ccc(Cl)c(Cl)c1 (stereo not given) | 26.7% | –
COc1cc(C(=O)NC2CCN(C)CC2)ccc1Nc1ncc2c(n1)N(C1CCC(O)CC1)CCC(=O)N2C (stereo not given) | -0.0388% | –
CC1Cc2ccccc2N1S(=O)(=O)c1cccc(C(=O)OCC(=O)N2CCOCC2)c1 (stereo not given) | -2.28% | –
CCOC(=O)c1c(C)c(C(=O)NCCc2ccc(S(N)(=O)=O)cc2)c(C)n1CC | -3.88% | –
COC(=O)c1cc(N2CCNCC2)nc2ccccc12 | – | 10.3 µM (active)
O=C(COC(=O)Cc1ccc([N+](=O)[O-])cc1)NC1CCCCCC1 | -5.69% | –
Cc1ccc(C(=O)CNc2ccc(F)cc2)cc1 | 5.96% | –
Cn1cncc1C#Cc1c(-c2ccsc2)sc2ccccc12 | 4.17% | –
Cc1cc(C(=O)OCC(=O)N2C(C)CCCC2C)c2ccccc2n1 (stereo not given) | 17% | –
Cc1[nH]c(=O)c(C(=O)/C=C/c2ccccc2)c2c1CCCC2 | – | 20.6 µM (active)
COc1ccc(/C=N/NC(=O)C2CC2)c(OC)c1OC | 29.6% | –
CCOC(=O)c1ccccc1OC(=O)Oc1ccccc1C(=O)OCC | -5.07% | –
COc1cccc2c1C(=O)c1c(O)c3c(c(O)c1C2=O)CC(O)(C(C)=NNC(=O)c1ccc(Cl)c(Cl)c1)CC3OC1CC(N)C(O)C(C)O1 (stereo not given) | 0.405% | –
CCCOc1ccc(C(=O)C(CCC(CNCC)C(=O)c2ccc(OCCC)cc2)CNCC)cc1 (stereo not given) | – | 9.2 µM (active)
CCCN(C(=O)CSc1nnc(N)s1)c1c(N)n(Cc2ccccc2)c(=O)[nH]c1=O | 26.3% | –
COc1ccc(Nc2cc(=O)oc3ccccc23)cc1 | – | 5.17 µM (active)
O=C1c2cccc3cc(Br)cc(c23)C(=O)N1Nc1ccccc1 | -1.37% [at 9.22 µM] | –
COc1ccc2c(c1)c(=Cc1ccc(N(C)C)cc1)c1cc(-c3ccccc3)[n+](C)n12 | -3.87% | –
CN1CN(C)c2ccc([N+](=O)[O-])c3cccc1c23 | -2.04% | –
COc1cccc(NC(=O)COc2cccnc2[N+](=O)[O-])c1 | 3.79% | –
CCn1c(=N)c(S(=O)(=O)c2ccc(F)cc2)cc2c(=O)n3ccccc3nc21 | – | 20.6 µM (active)

Structure (SMILES) | re-replication activation | Potency
O=C(NCCC1CCCCN1S(=O)(=O)c1ccc(F)cc1)C(=O)NC1CC1 (stereo not given) | -0.117% | –
COC(=O)COc1cccc2c(=O)n(CC(=O)NCc3ccccc3)ccc12 | – | 2.59 µM (active)
Nc1nonc1-n1nnc(C(=O)N/N=C/c2cc(Br)ccc2O)c1CSC1=NCCS1 | – | 13 µM (active)
COc1cccc(/C=N/NC(=O)CNC(=O)c2ccc(S(=O)(=O)N3CCOCC3)cc2)c1OC | -15% | –
O=C(COC(=O)COc1cc(Cl)c(Cl)cc1Cl)NC1CC1 | 1.81% | –
CCC(C)N1C(=O)S/C(=C/c2ccc(Sc3nc4ccccc4[nH]3)o2)C1=O (stereo not given) | – | 18.4 µM (active)
C=CC(COCc1ccccc1)N(CC(=O)OC)S(=O)(=O)c1cc(Br)ccc1OC (stereo not given) | 4.23% [at 9.22 µM] | –
Cc1ccc(O)c(-c2cc(C(=O)NCc3ccccc3)[nH]n2)c1 | -3.89% | –
O=C(CC1NCCNC1=O)Nc1ccc(Oc2ccccc2)cc1 (stereo not given) | 6.95% | –
Cc1ccc2nc(-c3cccnc3)c(NC3CCCC3)n2c1 | -5.41% | –
C#CCOCCOCCOCCNc1nc(N2CCN(C(=O)[C@H](CCCN=C(N)N)n3cc(C(N)[C@@H](C)CC)nn3)CC2)nc(N2CCN(C(=O)[C@H](CO)n3cc([C@@H](N)C(C)C)nn3)CC2)n1 (stereo not given in full) | -3.08% | –
COc1ccc(/C=C2\N=C3CCCN3C2=O)cc1 | -18.8% | –
O=C(Nc1nnc(Cc2ccccc2)s1)c1cnccn1 | -0.0264% | –
Oc1ccccc1/C=N/n1c(-c2cccs2)n[nH]c1=S | -3.38% | –
COc1ccc(CCNC(=O)COC(=O)Cc2ccccc2F)cc1 | -13.5% | –
Cc1cc(C)nc(N2CCC(C(=O)Nc3ccc4c(c3)OCCO4)CC2)n1 | 8.19% | –
Cn1cncc1COC(=O)c1ccc(Cl)cc1 | -12.1% | –
CC[C@]12c3[nH]c4cc(CCC(=O)N(C)C)ccc4c3CCN1C(=O)[C@@H](CC(=O)NCc1ccco1)C[C@@H]2C(=O)N1CCN(C(=O)c2ccco2)CC1 | -12.6% | –
CCCn1c(=O)c(-c2ccccc2)c(O)c2ccccc21 | -4.27% | –
COc1cccc(/C=N/Nc2ccc(S(=O)(=O)Nc3ccccc3C(=O)O)cc2[N+](=O)[O-])c1O | -6.27% | –
CN(Cc1ccccc1)C(=O)COC(=O)/C=C/c1ccc2c(c1)OCO2 | -5.02% | –
CC(Oc1ccc2c(-c3ccccc3)cc(=O)oc2c1)C(=O)NC(Cc1c[nH]c2ccccc12)C(=O)O (stereo not given) | -6.21% | –
CC1O[C@@H](OC2C(O)C(C)O[C@H](OC(=O)[C@]34CCC(C)(C)C[C@H]3C3=CCC5[C@@]6(C)CC(O)C(O[C@@H]7OC(CO)C(O)[C@@H](O)[C@@H]7O)[C@@](C)(C(=O)O)C6CC[C@@]5(C)[C@]3(CO)CC4)C2O[C@H]2OC(C)[C@@H](O[C@@H]3OCC(O[C@@H]4OC(CO)C(O)[C@H](O)C4O)[C@@H](O)[C@@H]3O)[C@H](O)C2O)C(O)C(O)C1O (stereo not given in full) | -10.5% | –
O=C1Cc2cc(S(=O)(=O)Nc3cccc(F)c3)ccc2N1 | -6.13% | –
CCCCSc1nc2ccccc2[nH]1 | -19.9% | –
